Among the data in PubChem BioAssay (Tox21) are Potency and outcome values, retold here.

Experiment [1] is described as follows: qHTS assay to identify small molecule antagonists of the sonic hedgehog signaling (Shh) pathway (AID 1259369; calls by dose curve; further: nearly all actives have a fitted effect of over 45% in size; further: potency means the concentration at half of the fitted maximal effect). The essentials:
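Screening used 3T3Gli1-Luc cells at 2,000 per well, compounds delivered in DMSO, and conditioned medium as agonist stimulus; plates incubated 24hr at 37 C and 5% CO2 before a 30min luciferase step.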
On the technique in general: In qHTS, concentration-response curves come from the screen itself.

In experiment [2] the target is Estrogen receptor beta (Homo sapiens) (UniProt Q92731). The experiment is described as follows: qHTS assay to identify small molecule agonists of the estrogen receptor beta (ER-beta) signaling pathway (AID 1259377; active means well fitted activation curve with a large enough effect in the signal ratio in the repeat runs, not every such curve was filed as active; the % refers to the signal ratio). The method in brief:
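Ratiometric beta-lactamase FRET read-out came after 2 h substrate loading at room temperature. It followed 16 h compound treatment at 37C of GripTite HEK293T cells carrying a UAS-bla reporter, plated in 2% charcoal-stripped FBS medium.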

Experiment [3] can be described thus: qHTS assay to identify small molecule agonists of the androgen receptor (AR) signaling pathway in the presence of an antagonist - cell viability counter screen (AID 1259379). Further: nearly all actives have a fitted effect of over 25% in size. Further: potency means the concentration at half of the fitted maximal effect. The method in brief:
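In MDA-kb2 cells (human breast carcinoma, MMTV-luciferase), compounds at 15 concentrations plus 3.0uM nilutamide; 16 hr, 37C, 0% CO2; CellTiter-Fluor fluorescence read for viability.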

Experiment [4] can be described thus: qHTS assay to identify small molecule agonists of the estrogen receptor beta (ER-beta) signaling pathway - cell viability counter screen (AID 1259380). Further: nearly all actives have a fitted effect of over 30% in size. Further: potency means the concentration at half of the fitted maximal effect. The essentials: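 Viability of ER-beta-UAS-bla HEK293T cells was determined by CellTiter-Glo luminescence following 16 hr treatment with test compounds at 37C.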
The target of experiment [5] is Androgen receptor (Homo sapiens) (UniProt P10275). The experiment in a line: qHTS assay to identify small molecule agonists of the androgen receptor (AR) signaling pathway in the presence of an antagonist (AID 1259381; calls by dose curve; further: nearly all actives have a fitted effect of over 15% in size). The method in brief:
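Here, 15-concentration compound series were pin-transferred onto MDA-kb2 MMTV-luciferase cells already dosed with nilutamide (3.0uM final). After 16hr at 37C, ONE-Glo was added and luminescence read 30min later at room temperature.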

The target of experiment [6] is Estrogen receptor (Homo sapiens) (UniProt P03372). The experiment in a line: qHTS assay to identify small molecule agonists of the estrogen receptor alpha (ER-alpha) signaling pathway in the presence of an antagonist (AID 1259383; calls by dose curve; further: top concentration of the series differs between compounds; nearly all actives have a fitted effect of over 15% in size). The essentials: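 In VM7Luc4E2 cells, 4,000 per well, compounds at 15 concentrations were co-incubated 22hr at 37C with 10.0nM final ICI-182,780. Luminescence from the stably transfected 4×ERE-luciferase reporter was recorded 30min after ONE-Glo addition.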
Chain of Estrogen receptor (Homo sapiens) (P03372 whole entry, looked up): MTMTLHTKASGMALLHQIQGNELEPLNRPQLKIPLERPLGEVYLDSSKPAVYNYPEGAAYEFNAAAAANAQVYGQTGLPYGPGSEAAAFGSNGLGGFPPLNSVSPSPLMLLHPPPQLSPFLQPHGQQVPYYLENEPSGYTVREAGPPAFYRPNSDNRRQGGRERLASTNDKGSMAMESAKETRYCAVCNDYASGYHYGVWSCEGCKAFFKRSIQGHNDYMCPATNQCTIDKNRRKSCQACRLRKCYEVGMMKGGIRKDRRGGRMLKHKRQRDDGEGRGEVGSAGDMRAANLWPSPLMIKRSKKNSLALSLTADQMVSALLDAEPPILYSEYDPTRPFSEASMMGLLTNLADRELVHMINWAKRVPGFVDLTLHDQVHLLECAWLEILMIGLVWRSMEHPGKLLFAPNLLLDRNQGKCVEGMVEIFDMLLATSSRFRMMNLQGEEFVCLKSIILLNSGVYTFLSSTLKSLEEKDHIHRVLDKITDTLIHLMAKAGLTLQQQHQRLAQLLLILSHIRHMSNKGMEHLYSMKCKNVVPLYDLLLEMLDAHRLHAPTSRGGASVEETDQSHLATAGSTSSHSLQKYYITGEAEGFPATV

Experiment [7] can be described thus: qHTS assay to identify small molecule agonists of the estrogen receptor alpha (ER-alpha) signaling pathway in the presence of an antagonist - cell viability counter screen (AID 1259386).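 Further: cells exposed to compounds for 22 h at 37 °C before the viability read; nearly all actives have a fitted effect of over 30% in size.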 Further: potency means the concentration at half of the fitted maximal effect. The method in brief:
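Fluorescent CellTiter-Fluor viability signal from VM7Luc4E2 cells, with the reagent added during the final hour of a 22hr compound exposure at 37C in the presence of 10.0nM ICI-182,780.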

Experiment [8] is described as follows: qHTS assay to identify small molecule agonists of the progesterone receptor (PR) signaling pathway - cell viability counter screen (AID 1346799; calls by dose curve; further: nearly all actives have a fitted effect of over 45% in size). The essentials: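 Cytotoxicity measured by CellTiter-Glo luminescence (30 min, RT) in the same wells as the PR beta-lactamase agonist read. Those HEK293T cells had 16 h compound treatment at 37 C in 2% charcoal-stripped FBS medium.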

Experiment [9] in a line: qHTS assay to identify small molecule antagonists of the TGF-beta/Smad signaling pathway - cell viability counter screen (AID 1346824). Further: nearly all actives have a fitted effect of over 50% in size. The essentials: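 SBE-bla HEK 293T cells, incubated overnight, then compound plus 0.25 ng/mL TGF-beta1 (stock added) for 5 hr at 37 C. Viability was read in the same wells by CellTiter-Glo luminescence after 30 min at room temperature.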

Experiment [10] can be described thus: qHTS assay to identify small molecule agonists of the TGF-beta/Smad signaling pathway - cell viability counter screen (AID 1346829). Further: top concentration of the series differs between compounds; nearly all actives have a fitted effect of over 45% in size. The method in brief: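 HEK 293T SBE-bla line, 5 hr compound exposure at 37 C, multiplexed CellTiter-Glo viability read by luminescence.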
Experiment [11] is described as follows: qHTS assay to identify small molecule agonists of the TGF-beta/Smad signaling pathway (AID 1346859; active means well fitted activation curve with a large enough effect in the signal ratio in the repeat runs, not every such curve was filed as active; the % refers to the signal ratio; further: series mostly up to about 77 µM). The essentials: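 Fluorescence (ex 405 nm; em 460 and 530 nm) was read 2 h after LiveBLAzer FRET substrate at RT. The preceding compound treatment of overnight-plated SBE-bla HEK293T cells lasted 5 h at 37 C.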
Experiment [12] in a line: qHTS assay to identify small molecule antagonists of the estrogen receptor beta (ER-beta) signaling pathway - cell viability counter screen (AID 1259382). Further: series mostly up to about 92 µM; nearly all actives have a fitted effect of over 55% in size. The essentials: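 Tox21 10K library tested in qHTS format on ER-beta-bla HEK293T cells stimulated with 1nM E2; 16 hr treatment at 37C. Same-well CellTiter-Glo luminescence served as the cell viability measure.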
The target in experiment [13] is Progesterone receptor (Homo sapiens) (UniProt P06401). The experiment in a line: qHTS assay to identify small molecule antagonists of the progesterone receptor (PR) signaling pathway (AID 1346795; active means well fitted inhibition curve with a large enough effect in the signal ratio in the repeat runs, not every such curve was filed as active; the % refers to the signal ratio). The method in brief:
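Antagonist mode with agonist R5020 at 1 nM final and 16 hr incubation at 37C. Reporter was beta-lactamase driven by UAS in HEK293T (PR-UAS-bla), 2% charcoal-stripped serum; signal from LiveBLAzer FRET substrate, 2 hr at room temperature.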

Experiment [14] has as its target Thyrotropin-releasing hormone receptor (Homo sapiens) (UniProt P34981). The experiment is described as follows: qHTS assay to identify small molecule antagonists of the thyrotropin-releasing hormone receptor (TRHR) signaling pathway (AID 1346877; active means well fitted inhibition curve with a large enough effect in the repeat runs, not every such curve was filed as active; further: series mostly up to about 51 µM). The essentials:
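In this cell-based calcium flux format, HEK293 cells expressing TRHR received test compound for 5 min before the agonist TRH (1 nM final). Dye loading lasted 2 h at 37 °C.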

The target is the same in experiment [15]. The experiment is described as follows: qHTS assay to identify small molecule agonists of the thyrotropin-releasing hormone receptor (TRHR) signaling pathway (AID 1346891; calls by dose curve; further: series mostly up to about 58 µM). The method in brief: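 Agonist-mode intracellular calcium readout: kinetic fluorescence over 3 min at 1 s intervals after compound addition to TRHR-HEK293 cells (18 h seeded, 2 h dye-loaded at 37 C). Fifteen concentrations, triplicates.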

For experiment [16], the target named is Estrogen receptor beta (Homo sapiens) (UniProt Q92731). The experiment is described as follows: qHTS assay to identify small molecule antagonists of the estrogen receptor beta (ER-beta) signaling pathway (AID 1259378; active means well fitted inhibition curve with a large enough effect in the signal ratio in the repeat runs, not every such curve was filed as active; the % refers to the signal ratio; further: potency means the concentration at half of the fitted maximal effect). The essentials: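 ER-beta-UAS-bla HEK293T cells in 2% charcoal-stripped FBS medium treated with compound plus 1nM final 17-beta-estradiol for 16 hr at 37C. Beta-lactamase reporter read by FRET substrate fluorescence after 2 hours at room temperature.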
Chain of Estrogen receptor beta (Homo sapiens) (Q92731 whole entry, looked up): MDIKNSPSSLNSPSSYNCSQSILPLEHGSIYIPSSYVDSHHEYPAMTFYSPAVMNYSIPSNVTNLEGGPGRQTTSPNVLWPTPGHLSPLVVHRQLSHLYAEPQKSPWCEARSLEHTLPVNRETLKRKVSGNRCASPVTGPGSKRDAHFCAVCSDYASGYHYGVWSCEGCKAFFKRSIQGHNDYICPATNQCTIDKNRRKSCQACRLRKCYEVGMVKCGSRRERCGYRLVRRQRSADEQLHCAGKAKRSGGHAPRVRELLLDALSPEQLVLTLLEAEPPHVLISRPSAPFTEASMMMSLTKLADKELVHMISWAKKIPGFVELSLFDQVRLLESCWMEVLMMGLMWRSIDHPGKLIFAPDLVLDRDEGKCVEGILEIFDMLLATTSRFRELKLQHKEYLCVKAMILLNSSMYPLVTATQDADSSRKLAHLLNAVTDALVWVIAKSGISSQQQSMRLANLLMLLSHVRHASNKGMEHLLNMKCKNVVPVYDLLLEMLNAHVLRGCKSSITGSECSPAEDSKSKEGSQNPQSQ

Experiment [17] can be described thus: qHTS assay to identify small molecule agonists or antagonists of the thyroid stimulating hormone receptor (TSHR) signaling pathway - wild type cell line counter screen (AID 1259384; calls by dose curve). The method in brief:
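Wild-type Hek293 cells, 800/well, 18 h at 37C, then compound with Ro20-1724 for 30 min RT. cAMP by HTRF (cAMP-d2/anti-cAMP cryptate), 1 h RT, fluorescence read. 15 concentrations, triplicates.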

Experiment [18] has as its target Progesterone receptor (Homo sapiens) (UniProt P06401). The experiment in a line: qHTS assay to identify small molecule agonists of the progesterone receptor (PR) signaling pathway (AID 1346784; calls by dose curve; further: nearly all actives have a fitted effect of over 30% in size). The essentials:
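Agonist qHTS: compounds pinned onto 3,000 PR-UAS-bla HEK 293T cells per well in charcoal-stripped serum medium, 16hr at 37C, then beta-lactamase activity measured by LiveBLAzer FRET fluorescence after 2 hours at room temperature.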

Experiment [19] in a line: qHTS assay to identify small molecule antagonists of the progesterone receptor (PR) signaling pathway - cell viability counter screen (AID 1346798). Further: series mostly up to about 92 µM; nearly all actives have a fitted effect of over 50% in size. The essentials:
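Cytotoxicity read as CellTiter-Glo luminescence (30 min, room temperature) in the same wells as the beta-lactamase readout. HEK293T PR-UAS-bla cells in charcoal-stripped 2% FBS received compound and R5020, then 16 h at 37C, 5% CO2.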

Experiment [20] addresses Thyrotropin receptor (Homo sapiens) (UniProt P16473). The experiment is described as follows: qHTS assay to identify small molecule antagonists of the thyroid stimulating hormone receptor (TSHR) signaling pathway (AID 1259385; calls by dose curve; further: nearly all actives have a fitted effect of over 20% in size). The essentials: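 TSHR-HEK293 cells (800/well) plated 18 h, then compounds with Ro20-1724 and TSH at 1.5 ng/mL final, 30 min at room temperature. cAMP quantified by HTRF (cAMP-d2/anti-cAMP-cryptate, 1 h); 15 concentrations in triplicate.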

Records with an inconclusive call do not appear. Calls of active or inactive are those of the source. Unless noted, the call rests on the fitted dose curve; in most records, active means well fitted curve in the direction sought with a large enough effect in the repeat runs; inconclusive means weak or mixed curves; inactive means no such curve, though single readings can be large; an effect the other way counts as inactive or inconclusive.

Chain of Androgen receptor (Homo sapiens) (P10275 whole entry, looked up): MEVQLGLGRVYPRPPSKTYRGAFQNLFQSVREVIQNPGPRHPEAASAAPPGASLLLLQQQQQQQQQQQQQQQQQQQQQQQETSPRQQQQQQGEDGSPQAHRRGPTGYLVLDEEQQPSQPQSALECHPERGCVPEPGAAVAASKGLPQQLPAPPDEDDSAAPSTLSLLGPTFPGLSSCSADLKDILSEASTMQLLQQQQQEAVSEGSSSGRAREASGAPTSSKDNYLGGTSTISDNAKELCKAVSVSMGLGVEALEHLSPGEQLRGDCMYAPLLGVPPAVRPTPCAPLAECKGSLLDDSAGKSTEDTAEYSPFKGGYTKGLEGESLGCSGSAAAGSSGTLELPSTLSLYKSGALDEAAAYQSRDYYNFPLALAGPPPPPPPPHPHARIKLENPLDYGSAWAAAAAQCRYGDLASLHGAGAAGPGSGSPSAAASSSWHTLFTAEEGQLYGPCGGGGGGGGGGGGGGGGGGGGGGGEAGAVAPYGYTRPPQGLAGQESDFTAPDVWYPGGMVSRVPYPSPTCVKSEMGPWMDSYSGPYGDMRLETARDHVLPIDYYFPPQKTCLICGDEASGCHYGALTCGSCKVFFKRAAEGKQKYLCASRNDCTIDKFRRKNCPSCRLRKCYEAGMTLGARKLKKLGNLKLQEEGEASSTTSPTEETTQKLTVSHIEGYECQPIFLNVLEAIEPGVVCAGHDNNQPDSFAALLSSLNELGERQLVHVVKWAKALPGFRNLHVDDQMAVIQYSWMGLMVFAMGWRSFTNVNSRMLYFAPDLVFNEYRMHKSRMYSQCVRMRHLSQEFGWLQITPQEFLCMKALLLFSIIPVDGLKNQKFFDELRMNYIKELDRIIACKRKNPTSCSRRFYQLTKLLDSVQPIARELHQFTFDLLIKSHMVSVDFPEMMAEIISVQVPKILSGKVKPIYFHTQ
Chain of Thyrotropin-releasing hormone receptor (Homo sapiens) (P34981 whole entry, looked up): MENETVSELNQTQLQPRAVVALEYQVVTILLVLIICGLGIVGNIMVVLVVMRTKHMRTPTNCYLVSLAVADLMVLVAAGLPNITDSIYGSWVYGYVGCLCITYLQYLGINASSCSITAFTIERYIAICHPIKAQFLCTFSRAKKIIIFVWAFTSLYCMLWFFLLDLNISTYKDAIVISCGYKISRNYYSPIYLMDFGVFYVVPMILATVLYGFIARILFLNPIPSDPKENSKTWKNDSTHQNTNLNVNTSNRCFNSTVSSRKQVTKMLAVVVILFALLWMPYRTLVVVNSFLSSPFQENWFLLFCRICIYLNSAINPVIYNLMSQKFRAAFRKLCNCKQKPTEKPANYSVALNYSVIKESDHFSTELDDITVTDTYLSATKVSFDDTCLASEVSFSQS
Chain of Progesterone receptor (Homo sapiens) (P06401 whole entry, looked up): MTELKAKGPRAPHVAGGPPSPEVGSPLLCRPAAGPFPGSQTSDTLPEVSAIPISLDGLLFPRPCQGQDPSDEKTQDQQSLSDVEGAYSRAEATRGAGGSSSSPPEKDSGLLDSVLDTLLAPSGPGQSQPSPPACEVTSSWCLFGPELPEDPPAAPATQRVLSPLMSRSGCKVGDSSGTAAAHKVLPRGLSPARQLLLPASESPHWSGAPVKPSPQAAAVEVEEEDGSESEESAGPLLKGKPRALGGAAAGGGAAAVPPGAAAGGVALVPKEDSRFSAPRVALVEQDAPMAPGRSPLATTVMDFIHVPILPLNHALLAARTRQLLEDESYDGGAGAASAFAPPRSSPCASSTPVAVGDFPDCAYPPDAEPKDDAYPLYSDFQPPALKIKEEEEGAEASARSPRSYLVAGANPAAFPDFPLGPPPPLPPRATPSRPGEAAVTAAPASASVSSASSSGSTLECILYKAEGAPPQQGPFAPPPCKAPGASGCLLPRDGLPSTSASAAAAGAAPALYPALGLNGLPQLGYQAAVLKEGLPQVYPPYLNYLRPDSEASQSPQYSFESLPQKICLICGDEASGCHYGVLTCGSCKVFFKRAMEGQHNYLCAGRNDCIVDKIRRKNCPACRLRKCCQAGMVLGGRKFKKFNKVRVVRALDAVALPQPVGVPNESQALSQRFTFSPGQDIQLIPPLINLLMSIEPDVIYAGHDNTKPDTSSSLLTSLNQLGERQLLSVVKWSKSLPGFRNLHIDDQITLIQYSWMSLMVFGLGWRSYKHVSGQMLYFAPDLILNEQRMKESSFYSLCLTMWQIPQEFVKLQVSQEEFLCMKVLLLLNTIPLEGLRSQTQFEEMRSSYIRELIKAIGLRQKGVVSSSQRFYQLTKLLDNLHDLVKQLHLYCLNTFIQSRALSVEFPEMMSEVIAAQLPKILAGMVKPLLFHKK
Chain of Thyrotropin receptor (Homo sapiens) (P16473 whole entry, looked up): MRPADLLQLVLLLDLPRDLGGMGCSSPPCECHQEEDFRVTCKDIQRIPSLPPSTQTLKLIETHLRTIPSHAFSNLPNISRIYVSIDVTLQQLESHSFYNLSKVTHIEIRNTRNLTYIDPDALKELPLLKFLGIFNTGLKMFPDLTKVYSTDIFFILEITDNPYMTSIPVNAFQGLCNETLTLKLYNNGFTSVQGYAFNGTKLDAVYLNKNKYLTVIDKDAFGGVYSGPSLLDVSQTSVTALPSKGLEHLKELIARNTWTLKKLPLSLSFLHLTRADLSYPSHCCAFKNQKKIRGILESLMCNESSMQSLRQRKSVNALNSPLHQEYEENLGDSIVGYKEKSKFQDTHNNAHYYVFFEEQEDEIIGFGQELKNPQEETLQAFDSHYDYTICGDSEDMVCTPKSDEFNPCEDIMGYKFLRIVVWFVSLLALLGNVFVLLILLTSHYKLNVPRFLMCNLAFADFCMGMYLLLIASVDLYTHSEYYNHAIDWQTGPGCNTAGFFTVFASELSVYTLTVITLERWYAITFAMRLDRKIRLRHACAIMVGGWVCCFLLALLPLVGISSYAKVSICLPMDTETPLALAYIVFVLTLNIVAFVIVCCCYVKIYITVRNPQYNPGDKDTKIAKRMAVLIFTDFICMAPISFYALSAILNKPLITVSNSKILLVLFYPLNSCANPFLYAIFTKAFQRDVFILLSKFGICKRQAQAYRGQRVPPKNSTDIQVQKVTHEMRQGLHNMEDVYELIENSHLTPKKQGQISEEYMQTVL

Consider `Cc1cc2nc3ccc(=[N+](C)C)cc-3sc2cc1N`, for which the Potency in [1] was 2.66 µM (active); in [3], 3.76 µM (active); in [4] it was 4.22 µM (active); in experiment [7], 29.8 µM (active). In addition, the Potency entry in experiment [2], in [5], in experiment [6] and in experiment [8] was “inactive” throughout. Moreover, the result in experiment [9], in experiment [10] and in experiment [11] was inactive.
In the case of `CO[C@H]1C=CO[C@@]2(C)Oc3c(C)c(O)c4c(O)c(c5c(c4c3C2=O)=NC2(CCN(CC(C)C)CC2)N=5)NC(=O)/C(C)=C\C=C/[C@H](C)[C@H](O)[C@@H](C)[C@@H](O)[C@@H](C)[C@H](OC(C)=O)[C@@H]1C`, the Potency in experiment [1] is 23.8 µM (active); in experiment [3], 47.5 µM (active); in experiment [7], 26.7 µM (active). The Potency result in [2], in experiment [4], in experiment [5], in experiment [12], in experiment [6] and in experiment [13] was “inactive” in each case. Also, the Potency entry in [15] was “inactive”. In addition, the compound was classed as inactive in experiment [9], in [10] and in experiment [14].
Turning to `Cc1nccn1-c1ccc(Sc2cccc(C3(C(N)=O)CCOCC3)c2)cc1`, the Potency in experiment [1] was 3.06 µM (active); in experiment [16], 9.69 µM (active); in experiment [3], 8.63 µM (active). Moreover, the Potency result in [2], in experiment [12], in experiment [6] and in [15] was “inactive” each time. Further, the outcome in experiment [17], in [10], in experiment [11] and in [14] was inactive.
As to `O=C(Nc1ccccc1)Nc1ccccc1`, the Potency entry in experiment [1], in experiment [2], in experiment [16], in experiment [3], in experiment [12] and in [6] was “inactive” in each case. The Potency entry in [7], in experiment [18], in experiment [19], in experiment [8] and in experiment [15] was “inactive” each time. Further, the compound was called inactive in experiment [9], in [10], in [11] and in [14].
`OC/C(Br)=C(\Br)CO`: the Potency result in experiment [1], in [2], in [16], in experiment [3], in experiment [12] and in experiment [6] was “inactive” each time. Also, the Potency result in [7], in [18], in [13], in [19], in [8] and in experiment [15] was “inactive” throughout. In addition, the outcome in experiment [17], in [9], in experiment [10], in experiment [11] and in experiment [14] was inactive.
With `c1cnc2c(n1)CCCC2`, the Potency result in experiment [1], in experiment [2], in [16], in experiment [3], in experiment [5] and in experiment [12] was “inactive” throughout. The Potency entry in experiment [20], in [7], in experiment [18], in [13], in [19] and in experiment [8] was “inactive” in each case. In experiment [15], the Potency result is “inactive”. Besides, the call in experiment [17], in experiment [9], in experiment [10], in experiment [11] and in [14] was inactive.
In the case of `CC(Cl)C(Cl)Cl` (stereo not drawn), the Potency result in experiment [1], in [2], in experiment [3], in experiment [4], in experiment [12] and in experiment [6] was “inactive” throughout. The Potency result in [20], in experiment [7], in experiment [18] and in experiment [15] was “inactive” each time. The compound was called inactive in experiment [17], in experiment [9], in experiment [10], in experiment [11] and in experiment [14].
Turning to `Cn1c(=O)c2c(ncn2CC(=O)O)n(C)c1=O`, the Potency result in [1], in experiment [2], in experiment [16], in experiment [3], in [5] and in [12] was “inactive” in each case. Further, the Potency result in [6], in experiment [7], in [18], in experiment [13], in experiment [19] and in experiment [8] was “inactive” in each case. For the same compound, the Potency entry in experiment [15] was “inactive”. For the same compound, the compound was classed as inactive in experiment [17], in [9], in experiment [10], in [11] and in experiment [14].
